Assay [1] deals with Metallo-beta-lactamase type 2 (Klebsiella pneumoniae) (UniProt C7C422). As to the kind of experiment: qHTS to identify inhibitors of the New Delhi Metallo-beta-lactamase (NDM): assay validation screen against the NCATS LOPAC Collection (AID 1794843).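 Also: nitrocefin turnover by NDM-1 measured as 485 nm absorbance at plateau.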 The essentials: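 NDM-1 at 2 nM final in 50 mM HEPES pH 7.0 with 1 uM ZnSO4 and 0.01% Tween20 was preincubated with library compounds in DMSO. Nitrocefin (50 uM stock) was then added, and absorbance at 485 nm was read at the kinetic plateau.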
Sequence of Metallo-beta-lactamase type 2 (Klebsiella pneumoniae) (C7C422 whole entry, looked up): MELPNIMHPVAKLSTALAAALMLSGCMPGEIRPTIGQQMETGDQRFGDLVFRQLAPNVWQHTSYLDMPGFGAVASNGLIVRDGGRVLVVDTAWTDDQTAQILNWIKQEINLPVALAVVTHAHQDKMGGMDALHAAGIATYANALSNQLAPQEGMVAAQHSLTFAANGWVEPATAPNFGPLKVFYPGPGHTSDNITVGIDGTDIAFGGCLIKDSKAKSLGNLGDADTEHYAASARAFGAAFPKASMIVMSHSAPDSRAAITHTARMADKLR

For assay [2], the target named is Glutathione peroxidase 1 (Homo sapiens) (UniProt P07203). As to the kind of experiment: Primary qHTS Assay for Inhibitors of Recombinant Selenoprotein Glutathione Peroxidase 1 (GPX1) (AID 1845191). Also: nearly all actives have a fitted effect of over 65% in size. Summed up: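 Recombinant GPX1 (10 nM final) was preincubated with compound for 30 min at room temperature, then reacted with 1 mM GSH, 0.5 mM CHP, 0.5 mM NADPH and 100 nM glutathione reductase; NADPH fluorescence (340/450 nm) was read at 0 and 15 min.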
Sequence of Glutathione peroxidase 1 (Homo sapiens) (P07203 whole entry, looked up): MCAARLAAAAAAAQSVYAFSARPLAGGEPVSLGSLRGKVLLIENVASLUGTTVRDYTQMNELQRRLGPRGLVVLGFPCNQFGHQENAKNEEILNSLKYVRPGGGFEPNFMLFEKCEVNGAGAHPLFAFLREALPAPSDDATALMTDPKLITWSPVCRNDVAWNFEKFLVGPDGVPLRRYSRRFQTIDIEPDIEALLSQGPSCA

Assay [3] in a line: Quantitative High-Throughput drug screen in 47 multiple myeloma cell lines against the NCATS MIPE library collection: EJM_DSMZ cell viability assay (AID 1918926; also: nearly all actives have a fitted effect of over 30% in size; also: potency is read from the fitted curve at half-maximal effect). The essentials:
(§1)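 Relative luminescence from CellTiter-Glo served as the viability signal, referenced to DMSO-treated (100%) and cell-free medium (0%) controls. Treatment lasted 48 hours at 37C with 500 cells per well.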

A short description of assay [4]: Quantitative High-Throughput drug screen in 47 multiple myeloma cell lines against the NCATS MIPE library collection: AMO1_DSMZ cell viability assay (AID 1918927; also: nearly all actives have a fitted effect of over 30% in size; also: potency is read from the fitted curve at half-maximal effect). Summed up: as §1
Assay [5] can be described thus: Quantitative High-Throughput drug screen in 47 multiple myeloma cell lines against the NCATS MIPE library collection: ARP1_JJKsccF8 cell viability assay (AID 1918928; also: nearly all actives have a fitted effect of over 40% in size; also: potency is read from the fitted curve at half-maximal effect). The essentials: (§2)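 Myeloma cells, 500 per well, were exposed to MIPE 4.0 drugs by pin transfer for 48 h at 37 °C, 5% CO2. Viability was read as ATP luminescence with CellTiter-Glo, normalised to DMSO-only (100%) and medium-only (0%) wells.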

Assay [6] in a line: Quantitative High-Throughput drug screen in 47 multiple myeloma cell lines against the NCATS MIPE library collection: Karpas620_DSMZ cell viability assay (AID 1918959). Also: nearly all actives have a fitted effect of over 30% in size. Also: potency is read from the fitted curve at half-maximal effect. Summed up:
(§3)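 Viability readout: CellTiter-Glo luminescence following 5 min room-temperature incubation with reagent. Prior exposure: 48 h, 37C, humidified 5% CO2, 500 cells per well.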

Assay [7] is described as follows: Quantitative High-Throughput drug screen in 47 multiple myeloma cell lines against the NCATS MIPE library collection: KMM1_JCRB cell viability assay (AID 1918960). Also: nearly all actives have a fitted effect of over 30% in size. Also: potency is read from the fitted curve at half-maximal effect. Summed up:
as §2

Assay [8] has as its target Phospholipid hydroperoxide glutathione peroxidase GPX4 (Homo sapiens) (UniProt P36969). As to the kind of experiment: Primary qHTS Assay for Inhibitors of Recombinant Selenoprotein Glutathione Peroxidase 4 (GPX4) (AID 1845192). Also: nearly all actives have a fitted effect of over 65% in size. Summed up:
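GR-coupled readout: 100 nM GR, 1 mM GSH, 0.5 mM NADPH; NADPH fluorescence (ex 340/em 450 nm) read at t=0 and after 15 min RT. GPX4 200 nM, preincubated 30 min with compound; substrate 0.5 mM CHP.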

Assay [9] is described as follows: Quantitative High-Throughput drug screen in 47 multiple myeloma cell lines against the NCATS MIPE library collection: FR4_PLB cell viability assay (AID 1918924; also: nearly all actives have a fitted effect of over 35% in size; also: potency is read from the fitted curve at half-maximal effect). The essentials:
as §3

A short description of assay [10]: Quantitative High-Throughput drug screen in 47 multiple myeloma cell lines against the NCATS MIPE library collection: Delta47_JCRB cell viability assay (AID 1918925; also: nearly all actives have a fitted effect of over 45% in size; also: potency is read from the fitted curve at half-maximal effect). The essentials:
as §1

The nature of assay [11]: Quantitative High-Throughput drug screen in 47 multiple myeloma cell lines against the NCATS MIPE library collection: ARD_JJKsccE7 cell viability assay (AID 1918929; also: potency is read from the fitted curve at half-maximal effect). Summed up: as §1
Assay [12] in a line: Quantitative High-Throughput drug screen in 47 multiple myeloma cell lines against the NCATS MIPE library collection: KHM11_PLB cell viability assay (AID 1918962). Also: potency is read from the fitted curve at half-maximal effect; nearly all actives have a fitted effect of over 35% in size. The essentials:
as §3

Assay [13] can be described thus: Quantitative High-Throughput drug screen in 47 multiple myeloma cell lines against the NCATS MIPE library collection: JIM3_ECACC cell viability assay (AID 1918963; also: nearly all actives have a fitted effect of over 35% in size; also: potency is read from the fitted curve at half-maximal effect). Summed up: as §3
Assay [14] in a line: Quantitative High-Throughput drug screen in 47 multiple myeloma cell lines against the NCATS MIPE library collection: JIM1_ECACC cell viability assay (AID 1918964; also: potency is read from the fitted curve at half-maximal effect). The essentials: as §1
Assay [15] is described as follows: Quantitative High-Throughput drug screen in 47 multiple myeloma cell lines against the NCATS MIPE library collection: Karpas417_ECACC cell viability assay (AID 1918961). Also: potency is read from the fitted curve at half-maximal effect. The note with it: Karpas417 myeloma viability, CellTiter-Glo ATP luminescence, 48 h; viability (% of DMSO): at 45.8 µM (top of the series). The essentials:
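Approved and investigational drugs from MIPE 4.0 were added by pin tool to 500 cells per well. After 48 hours at 37C, ATP-based CellTiter-Glo luminescence indicated remaining viability.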
(In general: In ATP-based viability assays light output follows the ATP content of the culture.)

The target in assay [16] is Luciferin 4-monooxygenase (Photinus pyralis) (UniProt P08659). As to the kind of experiment: Primary firefly luciferase (FLuc) qHTS assay for identification of artifact compounds. (AID 1845220). Also: nearly all actives have a fitted effect of over 60% in size. Summed up:
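qHTS, 15 min compound preincubation with substrate (10 uM luciferin, 10 uM ATP) at RT, then 10 nM FLuc; 5 min; luminescence; % inhibition vs no-enzyme/DMSO controls, 4-parameter Hill fit.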

Assay [17] in a line: Primary fluorescence-based thiol-reactive (MSTI) qHTS assay for identification of artifact compounds. (AID 1845221).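 Also: thiol-reactive compounds lower the probe fluorescence signal; nearly all actives have a fitted effect of over 65% in size.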 The essentials:
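Probe: MSTI 4 uM, PBS pH 7.4, 2% DMSO. Incubation 1 h, RT, light-protected. Readout fluorescence 525/598 nm.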
A general note: qHTS replaces the single test concentration by a dilution series.

Assay [18] concerns Nanoluciferase (engineered Oplophorus gracilirostris luciferase). As to the kind of experiment: Primary Nanoluciferase (NLuc) qHTS assay for identification of artifact compounds. (AID 1845222). The essentials: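 Luminescence read-out of secreted NLuc in S16 cell conditioned medium (1:55); compounds tested with 15 min RT preincubation, then Nano-Glo substrate 1:100, 5 min. % inhibition vs no-enzyme and DMSO controls, 4-parameter Hill fit.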

This note sets out measurements from PubChem BioAssay (NCATS).

Each structure is given as a SMILES string. Results filed as inconclusive are left out. Active and inactive are the calls of the source. Calls follow the shape of the dose curve; as a rule, active = well fitted curve in the direction sought with a large enough effect; inconclusive = small, poorly fitted or top-dose-only effect, or another doubt; inactive = no such curve, though single readings can be large; an effect the other way counts as inactive or inconclusive.

Sequence of Phospholipid hydroperoxide glutathione peroxidase GPX4 (Homo sapiens) (P36969 whole entry, looked up): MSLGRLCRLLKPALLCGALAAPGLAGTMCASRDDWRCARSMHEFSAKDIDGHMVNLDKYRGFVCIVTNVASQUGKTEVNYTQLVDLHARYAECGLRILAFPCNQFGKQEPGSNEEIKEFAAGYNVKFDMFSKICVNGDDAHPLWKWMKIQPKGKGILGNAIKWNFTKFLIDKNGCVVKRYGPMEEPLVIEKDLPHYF

`C[C@@H](N)C1CCC(C(=O)Nc2ccncc2)CC1` (stereo not given in full): the compound was called inactive in [1]. Also, the Potency result in assay [2], in [3], in assay [4], in [5], in assay [6] and in assay [7] was “inactive” each time.

`Oc1ccc2ccccc2c1SSc1c(O)ccc2ccccc12`: the compound was called inactive in [1]. Also, the Potency entry in assay [2] and in assay [8] was “inactive” in each case. Moreover, the Potency in [9] was 20.9 µM (active); in assay [10] it was 16.6 µM (active); in assay [4], 20.9 µM (active); in assay [5], 23.5 µM (active); in assay [11] it was 16.6 µM (active); in [6] it was 10.5 µM (active). Also, the Potency in assay [12] is 20.9 µM (active); in [13] it was 18.7 µM (active); in assay [14] it was 14.8 µM (active).

On to `CC1(C)C(=O)N(CCN2CCC(C(=O)c3ccc(F)cc3)CC2)c2ccccc21`, for which the call in assay [1] was inactive. Moreover, the Potency entry in assay [8], in assay [9] and in assay [3] was “inactive” each time. Besides, the Potency in assay [10] is 16.6 µM (active); in assay [4] it was 6.62 µM (active); in assay [5], 20.9 µM (active); in assay [11] it was 9.35 µM (active); in [6] it was 3.72 µM (active); in assay [7], 8.33 µM (active).

As to `COc1cc2c(cc1OC)C1CC(=O)C(CC(C)C)CN1CC2` (stereo not given), the call in [1] was inactive. Moreover, the Potency entry in assay [8], in assay [9], in assay [10], in assay [3], in assay [11] and in assay [6] was “inactive” throughout. For the same compound, the Potency entry in assay [7], in assay [15], in assay [13] and in assay [14] was “inactive” each time.

On to `O=c1ccc2ccc(O)c(O)c2o1`, for which, in assay [1], the result was inactive. Also, the Potency result in [2], in assay [8], in assay [9] and in assay [11] was “inactive” throughout. Further, the figures for the Potency in assay [10] and in assay [6] were 6.62 µM (active) and 23.5 µM (active), respectively.

As to `O=C1c2c(O)cc(O)cc2OC(c2ccc(O)c(O)c2)C1O` (stereo not given), the call in [1] was inactive. The Potency result in assay [2], in assay [9], in [10], in assay [3], in [4] and in assay [5] was “inactive” each time. The Potency result in assay [6], in [13] and in assay [14] was “inactive” in each case.

In the case of `O=C(c1ccccc1)c1ccc2n1CCC2C(=O)O` (stereo not given), the result in assay [1] was inactive. Also, the Potency entry in assay [2], in assay [8], in [9], in assay [11], in assay [6] and in [7] was “inactive” each time. The Potency result in [15] is “inactive”. Also, the values for the Potency in assay [10], in assay [3] and in [13] were 9.35 µM (active), 2.35 µM (active) and 16.6 µM (active), respectively.

For `COc1ccccc1N1CCN(CCN(C(=O)C2CCCCC2)c2ccccn2)CC1`, the result in [1] and in assay [18] was inactive. In addition, the Potency result in assay [16], in [17], in assay [9], in assay [3], in [5] and in assay [13] was “inactive” each time. Further, the Potency in [10] is 10.5 µM (active); in assay [4], 2.96 µM (active); in [11] it was 1.18 µM (active).

Turning to `O=c1cc(N2CCOCC2)oc2c(-c3ccccc3)cccc12`, in [1], the call was inactive. Moreover, the Potency entry in [2], in [8], in assay [4], in assay [11] and in assay [6] was “inactive” in each case. Moreover, the Potency in assay [9] was 16.6 µM (active); in [10], 1.48 µM (active); in assay [5] it was 18.7 µM (active).

For `Nc1nc(N)c(N=O)c(OCC2CCCCC2)n1`, the outcome in assay [1] was inactive. In addition, the Potency entry in assay [2] and in assay [8] was “inactive” throughout. Moreover, the Potency in assay [9] is 18.7 µM (active); in [10] it was 4.18 µM (active); in [3], 10.5 µM (active); in assay [4], 13.2 µM (active); in assay [5], 14.8 µM (active); in assay [11] it was 5.26 µM (active). The figures for the Potency in assay [6], in assay [7] and in assay [15] were 13.2 µM (active), 6.62 µM (active) and 2.64 µM (active), respectively.
